Assay results as given in PubChem BioAssay.
Activity calls are given as the source filed them. Unless noted, how the calls were made is not given here.

Experiments:
[1] = test system: Wnt5a (protein binding on small-molecule microarray); assay: small molecules binding Wnt5a protein – biophysical, small-molecule microarray, 635/667 nm fluorescence, primary screen (AID 1142); conditions: 635 nm fluorescence, higher = more signal;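 further: fluorescence read at 667 nm with signal to noise per printed feature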
[2] = ATP-based viability of Huh7 replicon cells – cell-based, CellTiter-Glo luminescence, basal, 48 h, cytotoxicity control for HCV replication inhibitor project, primary screen (AID 1143); conditions: higher = more signal, called active from +8 up or from −8 down;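 further: Huh7 hepatoma cells carrying a hepatitis C replication reporter with no stimulus; test concentration not given here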
[3] = Pseudomonas biofilm growth suppression – PAO1 strain, BacTiter-Glo luminescence, LB-PBS, primary screen (AID 1144); conditions: P. aeruginosa PAO1 biofilm, 12 h, higher = more signal
[4] = basal CRE-LacZ reporter activity in PC12 – cell-based, unstimulated, primary screen (AID 1145); conditions: no forskolin, luminescence, 4.5 h, higher = more signal, called active from +8 up or from −8 down
[5] = forskolin-driven CRE-LacZ activity in PC12 – cell-based, CRE-LacZ reporter, forskolin-stimulated, primary screen (AID 1146); conditions: luminescence, 4.5 h, higher = more signal, called active from +8 up or from −8 down;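 further: PC12 cells with 6xCRE LacZ reporter stimulated by forskolin 10 µM; beta-galactosidase reporter signal reflecting CREB driven transcription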
[6] = molecular target: Streptavidin (Streptomyces avidinii) (UniProt P22629); assay: compounds binding control protein streptavidin – biophysical, small-molecule microarray, 635/667 nm fluorescence, artefact control for SMM compound annotation, primary screen (AID 1147); conditions: higher = more signal;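 further: signal reflects streptavidin binding to arrayed compounds as a control protein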
Streptavidin (Streptomyces avidinii), sequence (P22629 whole entry, looked up): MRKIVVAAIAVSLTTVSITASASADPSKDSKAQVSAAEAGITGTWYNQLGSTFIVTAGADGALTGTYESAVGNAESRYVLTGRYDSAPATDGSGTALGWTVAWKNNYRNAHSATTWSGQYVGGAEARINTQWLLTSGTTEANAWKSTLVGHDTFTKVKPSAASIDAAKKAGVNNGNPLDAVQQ

[7] = probe aInhba binding on compound microarray – biochemical, small-molecule microarray, 635/667 nm fluorescence, primary screen (AID 1148); conditions: higher = more signal;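 further: score merges 667nm spot fluorescence with signal-to-noise for antibody binding to printed compounds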
[8] = molecular target: Torsin-1A (Homo sapiens) (UniProt O14656); assay: TOR1A wild-type binding on microarray – cell lysate, small-molecule microarray, lysate, 635/667 nm, primary screen (AID 1149); conditions: COS7 hTOR1A-WT lysate, 635 nm fluorescence, higher = more signal
Torsin-1A (Homo sapiens), sequence (O14656 whole entry, looked up): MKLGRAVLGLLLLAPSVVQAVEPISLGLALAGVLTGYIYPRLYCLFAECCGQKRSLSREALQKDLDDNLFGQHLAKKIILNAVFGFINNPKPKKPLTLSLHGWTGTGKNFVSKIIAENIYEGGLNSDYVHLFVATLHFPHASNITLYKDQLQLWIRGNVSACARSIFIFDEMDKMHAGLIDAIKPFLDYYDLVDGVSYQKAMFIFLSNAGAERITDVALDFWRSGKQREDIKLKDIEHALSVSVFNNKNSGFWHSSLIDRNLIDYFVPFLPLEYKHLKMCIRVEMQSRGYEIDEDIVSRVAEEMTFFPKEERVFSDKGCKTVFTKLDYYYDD

[9] = molecular target: Torsin-1A (Homo sapiens) (UniProt O14656); assay: torsin A mutant lysate binding on microarrays – cell lysate, small-molecule microarray, COS7 lysate, 635/667 nm fluorescence, primary screen (AID 1150); conditions: COS7 hTOR1A mutant lysate, 635 nm fluorescence, higher = more signal;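 further: score pools 667 nm emission and signal to noise measuring lysate protein binding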
[10] = test system: Sonic hedgehog protein (Shh); assay: Sonic hedgehog microarray binding compounds – biochemical, small-molecule microarray, 635/667 nm fluorescence, primary screen (AID 1151); conditions: 635 nm fluorescence, higher = more signal;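 further: Shh protein binding to compounds spotted on small-molecule microarray slides; score combines spot fluorescence intensity with signal-to-noise across triplicate slides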

SMILES	composite z-score [1]	z-score [2]	z-score [3]	z-score [4]	z-score [5]	composite z-score [6]	composite z-score [7]	composite z-score [8]	composite z-score [9]	composite z-score [10]
CCCCN1CC=CC23O[C@@H]4/C=C\CCCOC(=O)C4[C@H]2C(=O)N(CCO)[C@@H]3C1=O (stereo not given in full)	-0.703	-0.211 (inactive)	-1.29 (inactive)	-0.48 (inactive)	-0.681 (inactive)	-1.6	-0.128	-2.13	-1.59	-0.214
COc1ccc([Si](C)(C)[C@H]2[C@H](CC(=O)N3CCC[C@H]3CO)O[C@@]3(C(=O)N(Cc4ccc(N5CCOC5=O)cc4)c4ccccc43)[C@@H]2C)cc1	0.434	-2.09 (inactive)	0.11 (inactive)	0.702 (inactive)	-0.101 (inactive)	-0.0564	0.235	0.702	0.64	2.05
C=C[C@H]1C(C(=O)OCC)=CC[C@@H](c2ccccc2)N1S(=O)(=O)c1ccc(C)cc1	0.197	-4.68 (inactive)	-0.376 (inactive)	-0.0137 (inactive)	0.299 (inactive)	0.767	0.13	0.683	0.508	0.056
NC(=O)NCC#Cc1ccc2c(c1)[C@]1(C(=O)N2)[C@H](c2ccccc2OCCO)N2[C@H](c3ccccc3)[C@H](c3ccccc3)OC(=O)[C@H]2[C@@H]1C(=O)NC[C@H](O)c1ccccc1	-0.287	-2.62 (inactive)	0.129 (inactive)	0.0384 (inactive)	-0.278 (inactive)	0.83	-0.101	0.142	-0.487	-0.174
COc1ccc([Si](C)(C)[C@@H]2[C@@H](CC(=O)N(CCO)Cc3ccccc3)O[C@]3(C(=O)N(Cc4cccc(N5CCCCC5=O)c4)c4ccccc43)[C@H]2C)cc1	0.585	-4.76 (inactive)	-0.952 (inactive)	0.716 (inactive)	0.708 (inactive)	-0.402	0.187	0.961	0.706	2.06
C[C@@H]1NC(=O)[C@@H](Cc2ccccc2)NC(=O)[C@@]23C(=O)N[C@@H](Cc4ccccc4)C2[C@H](C)[C@@]2(C)O[C@H]2C3/C=C/C/C=C\CNC1=O (stereo not given in full)	-0.186	0.15 (inactive)	0.111 (inactive)	3.57 (inactive)	0.272 (inactive)	-0.963	-0.187	0.406	0.32	1.45
O=C(NCCN1CCOCC1)[C@@H]1c2ccccc2C(=O)N(Cc2ccccc2Cl)[C@H]1c1ccc(CO)cc1	-0.38	-0.276 (inactive)	0.11 (inactive)	-0.295 (inactive)	-0.6 (inactive)	-0.831	-0.32	-0.826	1.23	-1.07
CC(C)C(CO)N1C(=O)[C@@H]2C3C(=O)OCCC/C=C\[C@H]3OC23C=CCN(c2ccc4ccccc4c2)C(=O)[C@@H]13 (stereo not given in full)	-0.4	-0.567 (inactive)	1.09 (inactive)	-0.761 (inactive)	-0.137 (inactive)	-0.537	-0.0695	-1.83	-0.801	0.41
CC1CC/C=C\[C@H]2OC34C=CCN(C(C)C)C(=O)[C@H]3N(CCO)C(=O)[C@@H]4C2C(=O)O1 (stereo not given in full)	-0.417	-0.177 (inactive)	0.591 (inactive)	-0.619 (inactive)	-0.599 (inactive)	-1.14	-0.203	-0.737	-1.17	-0.778
COC(=O)[C@@]1(Cc2ccc(F)cc2)[C@H]2c3cc(C(=O)N(C)C)n(Cc4ccc(OC(F)(F)F)cc4)c3C[C@H]2CN1C(=O)c1ccccc1	0.0007	0.875 (inactive)	-0.362 (inactive)	0.397 (inactive)	0.391 (inactive)	0.686	0.0633	0.296	0.569	-0.817
CC1CC/C=C\[C@H]2OC34C=CCN(C(C)(C)C)C(=O)[C@H]3N(CCCCCO)C(=O)[C@@H]4C2C(=O)O1 (stereo not given in full)	-0.427	0.356 (inactive)	0.477 (inactive)	-0.35 (inactive)	-0.928 (inactive)	-0.719	-0.253	-0.201	-1.33	0.353
CC(C)[Si](C#CCCCC#N)(O[C@H](c1ccccc1)c1cn(Cc2ccccc2)nn1)C(C)C	0.125	-0.507 (inactive)	-0.319 (inactive)	0.773 (inactive)	-0.0473 (inactive)	0.62	-0.157	0.148	0.194	0.531
CN(C)C(=O)[C@@]1(Cc2ccccc2CN=[N+]=[N-])N=C(c2ccc(OCCCO)cc2)O[C@H]1c1ccccc1N=[N+]=[N-]	0.0168	-4.96 (inactive)	-0.638 (inactive)	1.74 (inactive)	-1.69 (inactive)	1.51	0.439	0.504	1.21	0.66
[N-]=[N+]=NCc1ccccc1[C@H]1OC(c2ccc(OCCCO)cc2)=N[C@@]1(Cc1ccccc1N=[N+]=[N-])C(=O)NCC(O)CO (stereo not given in full)	0.462	-3.57 (inactive)	0.401 (inactive)	0.745 (inactive)	-1.22 (inactive)	0.9	0.346	0.256	0.301	-0.562
COC(=O)C1=CC(CCCO)=CC(c2cccs2)N(C)C=C1C(=O)OC (stereo not given)	-0.149	-0.786 (inactive)	0.321 (inactive)	-0.285 (inactive)	-0.217 (inactive)	0.0877	0.0485	-0.186	1.04	-0.369
COc1cc(NN2C(C(O)c3cc(OC)c(OC)c(OC)c3)C=CC3C(=O)N(C)C(=O)C32)cc(OC)c1OC (stereo not given)	-0.019	-0.0088 (inactive)	-0.792 (inactive)	0.243 (inactive)	0.445 (inactive)	0.853	-0.0336	0.434	0.459	0.0774
[N-]=[N+]=NCc1ccccc1C[C@@]1(C(N)=O)N=C(c2ccc(OCCCO)cc2)O[C@@H]1c1ccccc1	-0.182	-3.28 (inactive)	0.103 (inactive)	0.498 (inactive)	-0.0576 (inactive)	0.559	0.144	0.754	1.22	-0.671
CC(C)N1CC=CC23O[C@@H]4C=CCCOC(=O)C4[C@H]2C(=O)N(CCCO)[C@@H]3C1=O (stereo not given in full)	-0.352	-2.89 (inactive)	-0.614 (inactive)	-0.749 (inactive)	-0.313 (inactive)	-0.912	-0.0933	-1.02	-0.457	0.403
[N-]=[N+]=Nc1ccccc1C[C@@]1(C(N)=O)N=C(c2ccc(OCCCO)cc2)O[C@@H]1c1ccccc1N=[N+]=[N-]	0.351	-5.17 (inactive)	-0.0225 (inactive)	-0.207 (inactive)	-1.89 (inactive)	0.823	0.258	0.252	0.789	-0.535
CC[C@@H]1O[Si](C(C)C)(C(C)C)c2c1cc(-c1cc(C)c(OC)c(C)c1)nc2-c1ccc(Oc2ccccc2)cc1	-0.216	0.0485 (inactive)	-0.523 (inactive)	-0.491 (inactive)	0.316 (inactive)	-0.21	-0.231	-0.851	-0.542	0.305
Cc1ccc(S[C@]2(C(=O)NC(C)C)CC(=O)N(Cc3cc(C(F)(F)F)cc(C(F)(F)F)c3)[C@@H]2c2ccc(CO)cc2)cc1	0.0368	-0.523 (inactive)	0.0139 (inactive)	0.0655 (inactive)	0.832 (inactive)	-1.18	-0.121	-1.86	-1.78	-0.621
CC(CO)N1C(=O)[C@]2(C)C3C(=O)OCCC/C=C\[C@H]3OC23C=CCN(c2ccc(Cl)cc2)C(=O)[C@@H]13 (stereo not given in full)	-0.313	0.612 (inactive)	-1.53 (inactive)	0.187 (inactive)	-0.592 (inactive)	-0.741	-0.316	-0.775	-0.734	0.0223
COc1ccc(C#Cc2ccc3c(c2)[C@]2(C(=O)N3)[C@H](c3ccc(OCCO)cc3)N3[C@H](c4ccccc4)[C@H](c4ccccc4)OC(=O)[C@H]3[C@@H]2C(=O)NC[C@H](O)c2ccccc2)cc1	0.501	-2.47 (inactive)	-0.506 (inactive)	-0.491 (inactive)	-0.808 (inactive)	0.777	0.122	-0.0854	0.327	1.32
O=C(NCc1ccc(F)cc1)[C@H]1C[C@H]2C(=O)NCC(=O)N2[C@H]1c1ccc(O)cc1	0.205	-0.764 (inactive)	0.3 (inactive)	0.0124 (inactive)	-0.0067 (inactive)	-0.311	0.177	0.134	1.82	1.69
COCCOC(=O)N1C(=O)[C@@]2(c3cc(C#CC4=CCCCC4)ccc31)[C@H](C(=O)Nc1nc3ccccc3s1)[C@H]1C(=O)O[C@H](c3ccccc3)[C@H](c3ccccc3)N1[C@@H]2c1ccc(O)cc1	0.381	-0.67 (inactive)	0.288 (inactive)	0.532 (inactive)	0.817 (inactive)	1.25	-0.0178	1.15	0.358	2.06
Cc1ccc(NN2C(C(O)c3c(F)cccc3Cl)C=CC3C(=O)N(C4CCCCC4)C(=O)C32)cc1 (stereo not given)	0.361	-3.26 (inactive)	-0.933 (inactive)	-0.0787 (inactive)	0.355 (inactive)	1.75	-0.0675	0.0334	0.448	-0.216
COc1cc(C(O)C2C=CC3C(=O)N(C)C(=O)C3N2Nc2ccccc2)cc(OC)c1OC (stereo not given)	0.238	0.338 (inactive)	-0.426 (inactive)	0.246 (inactive)	-0.944 (inactive)	1.06	0.813	0.892	1.17	-0.153
COCCOC(=O)N1C(=O)[C@@]2(c3cc(C#CCC(C(=O)OC)C(=O)OC)ccc31)[C@H](c1ccc(OCCO)cc1)N1[C@H](c3ccccc3)[C@H](c3ccccc3)OC(=O)[C@H]1[C@@H]2C(=O)N1CCc2cc(OC)c(OC)cc2C1	0.575	-1.35 (inactive)	-0.119 (inactive)	-0.0607 (inactive)	0.936 (inactive)	0.918	-0.0087	0.843	0.769	1.8
CCOC(=O)C[C@H]1[C@H](OC(=O)c2ccc(C(=O)c3ccccc3)cc2)[C@@H](NC(=O)CC(C)C)c2cc(OCCCO)ccc2N1C(=O)c1ccccc1	0.154	-0.133 (inactive)	-0.367 (inactive)	3.01 (inactive)	-0.443 (inactive)	1.17	-0.0131	0.125	0.442	1.32
